# Measurements from PubChem BioAssay AID504847 (National Center for Advancing Translational Sciences (NCATS), 2011).
# In all, about 400,000 compounds went through this assay and about 3,700 (0.93%) were called active. Inconclusive results (about 3%) are left out. Many of the other results were omitted from the sample, so actives are more common in it than they were. A number with no mark means an inactive call. The call rests on the fitted dose curve; in most records, active means well fitted inhibition curve with a large enough effect; inconclusive means small, poorly fitted or top-dose-only effect, or another doubt; inactive means no such curve, though single readings can be large or run the other way.
# Target: Vitamin D3 receptor (Homo sapiens) (UniProt P11473)
# Assay: Inhibitors of the vitamin D receptor (VDR): qHTS
# Settings: VDR-SRC2-3 peptide fluorescence polarization, 2 h; max response, negative = inhibition: active compounds read low
# In short: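 Measured by FP: displacement of SRC2-3 coactivator peptide from VDR by library compounds, following a two-hour ambient incubation.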
# On the % scale 0 is the no-effect control and ±100 the full control effect; potency means the concentration at half of the fitted maximal effect.
# Sequence of Vitamin D3 receptor (Homo sapiens) (P11473 whole entry, looked up): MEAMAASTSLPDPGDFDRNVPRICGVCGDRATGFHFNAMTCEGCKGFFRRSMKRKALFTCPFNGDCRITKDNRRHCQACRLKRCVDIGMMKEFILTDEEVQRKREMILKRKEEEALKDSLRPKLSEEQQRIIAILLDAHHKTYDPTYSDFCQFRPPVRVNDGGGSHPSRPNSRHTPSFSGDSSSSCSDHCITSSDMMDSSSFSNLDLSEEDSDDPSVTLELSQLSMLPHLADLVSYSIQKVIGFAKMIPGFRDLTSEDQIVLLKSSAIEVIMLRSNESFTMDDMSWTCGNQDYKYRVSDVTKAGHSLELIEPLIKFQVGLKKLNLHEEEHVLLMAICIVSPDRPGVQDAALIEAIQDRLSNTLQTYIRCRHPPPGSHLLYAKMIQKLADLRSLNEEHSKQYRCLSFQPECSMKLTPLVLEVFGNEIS
Compound,"max response, negative = inhibition [%]",Potency
Nc1ccc2[nH]c(=S)sc2c1,,28.2 µM (active)
CCn1cc(C(=O)NCc2ccc(C)cc2)c(=O)c2cc(S(=O)(=O)N3CCc4ccccc4C3)ccc21,-10.3,
COc1ccccc1CNc1nccn(-c2ccc(F)cc2)c1=O,6.76,
Cc1c(Cl)cccc1NC(=O)c1noc2c1CCCC2,-14.6,
COc1ccccc1N1CCN(C(CNC(=O)C(=O)NCc2ccc(C)cc2)c2cccnc2)CC1 (centres undefined),1.11,
CCOc1ccc(C(=O)N2CCN(CCc3ccccn3)CC2)cc1,-7.3,
COc1ccc(C(=O)CSc2c(C(C)C)cnc3c2c(=O)n(C)c(=O)n3C)cc1,-4.32,
COc1ccc(CNC(=O)CSc2nc3ccccc3nc2Cc2ccccc2)cc1,-10.7,
c1ccc(Cn2nnc3c(N4CCCCC4)ncnc32)cc1,7.87,
O=C1C=CC(=O)N1c1ccc(N2CCCCC2)cc1,,17.8 µM (active)
O=C(O)C(c1ccccc1)N1C(=O)/C(=C\c2ccc(-c3cccc(Cl)c3)o2)SC1=S (centres undefined),,79.4 µM (active)
CCc1nnc(SCC(=O)Nc2cc(OC)ccc2OC)nc1CC,8.11,
CO[C@@]12[C@@H](COC(N)=O)C3=C(C(=O)C(C)=C(N)C3=O)N1C[C@@H]1N[C@@H]12,1.74,
O=C(C1CC(=O)N(C2CCCCC2)C1)N1CCN(c2ccccc2)CC1 (centres undefined),-11.8,
O=C(/C=C(O)/C=C/c1ccc(O)cc1)/C=C/c1ccc(O)cc1,-24.8,
O=c1cc(CO)oc(C(Nc2cccc([N+](=O)[O-])c2)c2ccccn2)c1O (centres undefined),,79.4 µM (active)
CC1(C)Cc2ccccc2-c2[nH]c(=S)[nH]c(=O)c21,-2,
CC(C)=CCN1CCC2(CCc3ccccc32)CC1,10,
CCOC(=O)c1nnn(CC(=O)NC(=O)Nc2ccccc2F)c1C(=O)OCC,1.08,
Cc1ccccc1NC(=O)Cn1c(=O)n(CCCCC(=O)NCc2ccccc2Cl)c(=O)c2ccccc21,-9.56,
CC(=O)/C(C)=N\O,-2.4,
C[C@@H]1C[C@H]2[C@@H]3C[C@H](F)C4=CC(=O)C=C[C@@]4(C)[C@]3(F)[C@H](O)C[C@]2(C)[C@@]1(O)C(=O)CO,-2.08,
CCOC(=O)c1sc(NC(=O)CSc2nc(C)cc(C(F)(F)F)n2)c(C#N)c1C,,28.2 µM (active)
CCOC(=O)c1c(S(=O)(=O)N2CCCC(C(=O)NCc3cccc(C)c3)C2)c(C)n(C)c1C (centres undefined),14.2,
COc1ccc(C(=O)NC(C)CCc2ccccc2)c(OC)c1 (centres undefined),-15.7,
O=C(/C=C/c1cn(CC(O)CN2CCc3ccccc32)c2ccccc12)c1ccc(Br)cc1 (centres undefined),25.1,
CC(C)c1ccc(S(=O)(=O)Nc2ccc(O)c(Sc3nc4ccccc4s3)c2)cc1,-4.7,

Compound,"max response, negative = inhibition [%]",Potency
COc1ccc(Cc2n[nH]c(=S)n2NC(=O)Nc2ccc(C)cc2)cc1,-6.31,
CCS(=O)(=O)c1cc([N+](=O)[O-])c(Sc2ccccc2N)s1,,28.2 µM (active)
CC(=O)c1ccc(NS(=O)(=O)c2ccc(-c3cc(C)no3)s2)cc1,-0.0795,
N#Cc1ccccc1Cn1cnc2nc3c(cc2c1=O)CCCC3,-2.58,
O=C(CN1CCSc2ccccc21)N1CCN(c2ccccc2)CC1,16.3,
CN1C(=O)CN2CCc3ccccc3C2c2cc(Cl)ccc21 (centres undefined),-10.7,
O=C(Nc1cc(C(=O)Nc2ccc(S(=O)(=O)O)cc2)cc(C(=O)Nc2ccc(S(=O)(=O)O)cc2)c1)Nc1cc(C(=O)Nc2ccc(S(=O)(=O)O)cc2)cc(C(=O)Nc2ccc(S(=O)(=O)O)cc2)c1,4.66,
Cc1ccccc1C1=N/C(=C/c2cccnc2)C(=O)O1,,70.8 µM (active)
Cc1ccc(CN2C(=O)SC(Nc3ccccc3)C2=O)cc1 (centres undefined),-7.63,
Cc1cc(NC(=O)C2CCC(CNS(=O)(=O)c3ccc(Br)s3)CC2)ccc1Br (centres undefined),-18,
CCOC(=O)N1CCc2c(sc(NCc3cccc(F)c3)c2C(=O)Nc2ccccc2OCC)C1,-13.2,
Cc1ccc(-n2c(=O)c3cccnc3n2CC(=O)Nc2ccccc2C(F)(F)F)cc1C,10.3,
CSc1sc(C(=O)NC(=O)NCc2cccnc2)c(C)c1-c1ccon1,1.93,
Cc1cccc(N2CCN(C(=O)Cn3ncc4c5ccccc5n(C)c4c3=O)CC2C)c1 (centres undefined),4.17,
O=C(Nc1ccc(Oc2ccccc2)cc1)C1CCN(S(=O)(=O)c2ccc(Cl)cc2)CC1,-4.34,
COc1cc(NC(=O)c2noc3c2CSc2ccccc2-3)cc(OC)c1OC,1.93,
CCN(CCCNC(=O)c1ccc2c(c1)NC(=O)CN2C)c1cccc(C)c1,,79.4 µM (active)
Cc1ccc(O)c(NC(=O)c2cc(-c3ccc(F)cc3)no2)c1,12,
CCOC(=O)c1ccccc1N1C(=O)C2Sc3[nH]c(=O)sc3C(/C=C/c3ccccc3)C2C1=O (centres undefined),-26.2,
O=C(O)CCCN1C(=O)c2ccccc2Sc2ncccc21,23.5,
NCCCNC(=S)NCCCN(Cc1ccc(Cl)cc1)c1ccc(Br)cn1,-24.7,
CC1CCCN(C(=O)c2cc(-c3ccco3)nc3ccccc23)C1 (centres undefined),,35.5 µM (active)
COc1ccc(NC(=O)CSc2nc3ncccc3[nH]2)c(OC)c1,22.9,
Cc1ccc2nc(/C(C#N)=C/c3ccc(-c4ccc(C(=O)OC(C)C)cc4)o3)[nH]c2c1,-0.457,
CCOC(=O)c1ccc(CN(Cc2ccccc2)S(=O)(=O)c2ccc(Cl)cc2)cc1,9.71,
CCOCCCNC(=O)c1c(NC(=O)Cc2coc3ccc(C)cc23)sc2c1CCC2,8.22,
CCOC(=O)c1c(NC(=O)C2(C)Cc3ccccc3C(=O)O2)sc2c1CCCC2 (centres undefined),,79.4 µM (active)
